Each structure is given as a SMILES string.

The test system of test [1] is Vero E6 infected with SARS-CoV-2. As to the kind of experiment: morphology score (similarity to uninfected cells); higher = more like uninfected cells. The conditions noted are these: 24 h.
Test [2] has the same test system. Put plainly: SARS-CoV-2 infection rate relative to infected DMSO; higher = more infection, active = 60 or less. The conditions noted are these: 24 h.

`CNC(=O)c1ccc(Nc2ncc(C(F)(F)F)c(NCc3nccnc3N(C)S(C)(=O)=O)n2)cc1` [defactinib] (0.833333 µM) had a morphology score in test [1] of 0.0478. Besides, the SARS-CoV-2 infection rate in test [2] was 100% (inactive).
On the same counts, the results for `C=CCNc1ncnc2ccc(Br)cc12` (10 µM) are 0.19 and 101% (inactive).
On the same counts, the results for `C[C@@]1(c2cc(-c3cncnc3)c(F)cc2F)CCSC(N)=N1` (10 µM) are 0.151 and 106% (inactive).
Compound `On1ncc(C2CCNCC2)c1-c1cccc(-c2ccccc2)c1` (10 µM) displayed a morphology score in test [1] of 0.0231. Besides, in test [2], the SARS-CoV-2 infection rate is 108% (inactive).
The compound `CS(=O)(=O)Nc1ccc([N+](=O)[O-])cc1Oc1ccccc1` [nimesulide] (10 µM) gave a morphology score in test [1] of 0.0266. Also, in test [2], the SARS-CoV-2 infection rate is 105% (inactive).
On the same counts, the results for `O=C(CCCCCCCC(=O)NCCO)NCCO` [adelmidrol] (10 µM) are -0.0406 and 105% (inactive).
On the same counts, the results for `N[C@@H](Cn1ccc(=O)n(Cc2ccccc2C(=O)O)c1=O)C(=O)O` (10 µM) are 0.28 and 79% (inactive).
Regarding `CC[C@H](C)[C@@H]1NC(=O)[C@H](Cc2ccc(OC)cc2)NC(=O)CCCSC[C@@H](C(=O)N2CCC[C@H]2C(=O)N[C@@H](CC(C)C)C(=O)NCC(N)=O)NC(=O)[C@H](CC(N)=O)NC(=O)[C@H](CCC(N)=O)NC1=O` [carbetocin] (10 µM), the morphology score in test [1] is 0.123. Further, the SARS-CoV-2 infection rate in test [2] was 118% (inactive).
Taken in the same sequence, the figures for `CC(=O)OCC(=O)[C@H]1CC[C@H]2[C@@H]3CC[C@H]4C[C@H](O)CC[C@]4(C)[C@H]3C(=O)C[C@]12C` [alfadolone-acetate] (10 µM) were -0.231 and 116% (inactive).
On the same counts, the results for `CCCCCCCCCCCCCCC[C@@H](O)[C@@H](N)CO` [safingol] (10 µM) are -0.197 and 117% (inactive).

For the origin of these results see the supplement of paper PMC13380429.
